# Several values for one entry are separate records, joined by “and”; a condition that tells them apart may be missing. Equal entries are not always repeated. Records with an inconclusive call do not appear. Where a call stands in place of a potency, no number is given. Activity calls are given as the source filed them. Unless noted, calls follow the shape of the dose curve; as a rule, active = well fitted curve in the direction sought with a large enough effect; inconclusive = small, poorly fitted or top-dose-only effect, or another doubt; inactive = no such curve, though single readings can be large; an effect the other way counts as inactive or inconclusive.
# Legend:
# [1] = qHTS Assay for Identifying Gametocytocidal Compounds (AID 743244); also: potency is read from the fitted curve at half-maximal effect;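 as to max response: actives lower the fluorescent signal which means gametocytes are killed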; conditions: P. falciparum 3D7 stage III-V gametocytes, alamarBlue, 72 h; max response: stronger effect = lower value
# Procedure, shortened: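 Using 20,000 stage III–V 3D7 gametocytes per well, compounds were incubated 72 h under 37 °C/5% CO2. Viability was then assessed by 24 h alamarBlue reduction, measured fluorometrically at 525/598 nm.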
# [2] = qHTS assay for measurement of the activity of small molecule inhibitors on Zika virus induced Caspase-3 activity in human iPSC derived neural progenitor cells (hNPCs) (AID 1224857); also: nearly all actives have a fitted effect of over 65% in size
# Procedure, shortened: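 After overnight (16–20 h) culture at 350 cells/well, hNPCs get compound, then ZIKV 2 FFU/cell one hour later. Six hours on, Caspase-Glo 3/7 is added and luminescence measured.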
# [3] = qHTS assay for measurement of the activity of small molecule inhibitors on Zika virus induced Caspase-3 activity in human astrocytoma cells (AID 1224859)
# Procedure, shortened: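 Inhibition of Zika-induced caspase-3/7 activity: SNB-19 cells, 1 h compound pretreatment, ZIKV 2 FFU/cell for 6 h at 37 C, Caspase-Glo luminescence read-out.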
# [4] = qHTS assay to identify small molecule inhibitors of chordoma cells - UCH-1 (AID 1259355); also: nearly all actives have a fitted effect of over 55% in size; also: potency is read from the fitted curve at half-maximal effect
# Procedure, shortened: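 Screening used approved and investigational drugs in 15-point titration against 800 seeded cells per well. A fixed combination of auranofin with camptothecin, doxorubicin, rubitecan and topotecan followed compound addition, and growth was scored by CellTiter-Glo after 48hr.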
# [5] = qHTS assay to identify small molecule inhibitors of chordoma cells - UCH-2 (AID 1259356); also: potency is read from the fitted curve at half-maximal effect
# [6] = P-glycoprotein substrates identified in KB-8-5-11 adenocarcinoma cell line, qHTS therapeutic library screen (AID 1346987); also: nearly all actives have a fitted effect of over 65% in size; also: potency is read from the fitted curve at half-maximal effect
# Procedure, shortened: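 In this qHTS, P-gp-rich KB-8-5-11 cells received library compounds across a concentration range. Viability was quantified by luminescence after 72 h at 37 degree C.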
# [7] = Natriuretic polypeptide receptor (hNpr1) antagonism - Pilot counterscreen GloSensor control cell line (AID 1347045; calls by dose curve)
# Procedure, shortened: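 HEK293 cGMP-sensor cells; 2% GloSensor reagent 2 h RT; LOPAC compounds in 1:5 titrations 30-50 min; 50 uM SNP 20 min; luminescence pre-read and post-read.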
# [8] = biological target: Atrial natriuretic peptide receptor 1 (Homo sapiens) (UniProt P16066); experiment: Natriuretic polypeptide receptor (hNpr1) antagonism - Pilot screen (AID 1347049; calls by dose curve;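 also: agonist-evoked cGMP luminescence read 20 min after hNppA addition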)
# Atrial natriuretic peptide receptor 1 (Homo sapiens), sequence (P16066 whole entry, looked up): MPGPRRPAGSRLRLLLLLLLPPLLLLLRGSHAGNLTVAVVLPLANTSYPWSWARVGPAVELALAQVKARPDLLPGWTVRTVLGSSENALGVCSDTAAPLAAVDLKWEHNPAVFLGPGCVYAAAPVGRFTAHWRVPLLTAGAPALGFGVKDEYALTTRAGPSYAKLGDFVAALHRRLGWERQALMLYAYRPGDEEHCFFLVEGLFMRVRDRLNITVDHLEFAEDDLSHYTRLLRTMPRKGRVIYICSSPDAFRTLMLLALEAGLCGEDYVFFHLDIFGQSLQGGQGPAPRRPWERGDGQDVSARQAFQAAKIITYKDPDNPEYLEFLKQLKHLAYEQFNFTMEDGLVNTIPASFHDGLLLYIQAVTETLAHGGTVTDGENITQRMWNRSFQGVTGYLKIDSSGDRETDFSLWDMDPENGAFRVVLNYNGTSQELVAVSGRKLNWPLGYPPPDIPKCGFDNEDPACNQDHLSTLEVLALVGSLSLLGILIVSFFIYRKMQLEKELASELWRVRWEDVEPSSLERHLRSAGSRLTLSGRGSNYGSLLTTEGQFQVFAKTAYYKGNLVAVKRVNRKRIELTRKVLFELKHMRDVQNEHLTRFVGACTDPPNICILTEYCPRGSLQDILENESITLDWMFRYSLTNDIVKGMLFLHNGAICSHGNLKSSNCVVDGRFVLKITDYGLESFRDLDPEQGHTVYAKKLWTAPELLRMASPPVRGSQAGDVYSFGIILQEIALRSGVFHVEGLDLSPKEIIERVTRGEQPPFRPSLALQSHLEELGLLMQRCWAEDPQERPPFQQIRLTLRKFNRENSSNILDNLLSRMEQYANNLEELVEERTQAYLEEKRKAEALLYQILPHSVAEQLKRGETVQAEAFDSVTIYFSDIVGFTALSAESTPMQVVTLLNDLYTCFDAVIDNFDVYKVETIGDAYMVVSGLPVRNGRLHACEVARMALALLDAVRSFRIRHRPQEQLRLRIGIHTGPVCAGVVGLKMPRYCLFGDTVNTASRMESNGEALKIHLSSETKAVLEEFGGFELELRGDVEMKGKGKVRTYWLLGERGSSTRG
# Procedure, shortened: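 cGMP-sensor HEK293/hNpr1 cells, 1500/well, plated overnight at 37C. 2% GloSensor reagent, 2 h RT. Compound (23 nL pin transfer) 30 min RT, baseline luminescence pre-read. 0.1 nM hNppA, 20 min RT, post-read.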
# [9] = P-glycoprotein substrates identified in KB-3-1 adenocarcinoma cell line, qHTS therapeutic library screen (AID 1346986); conditions: outcome: dose series up to 44.5 µM; also: nearly all actives have a fitted effect of over 60% in size
# Procedure, shortened: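 Viability by CellTiter-Glo after 72 h compound exposure at 37 degree C, 5% CO2. Cytotoxic call: curve class -1.1 to -2.4, maximum response >50%, AC50 < 10 uM, compared across KB-3-1 and P-gp-overexpressing KB-8-5-11.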
# [10] = qHTS assay for cell viability of HEK293 cells (AID 743288); conditions: ATP luminescence (CellTiter-Glo), 18 h; max response: stronger effect = lower value; also: nearly all actives have a fitted effect of over 50% in size
# Procedure, shortened: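 Readout is luciferase-coupled ATP content (CellTiter-Glo luminescence, 30 min room temperature) as a measure of metabolically competent cells. Parental HEK293 cells were plated 5 h or more before compound addition, then treated 18 h at 37 C.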
# [11] = qHTS profiling for inhibitors of Plasmodium falciparum (3D7) proliferation (AID 743322; call rule not given here;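 also: infected erythrocytes exposed to compound for 72 h before lysis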); conditions: P. falciparum 3D7 proliferation; at 28.7 µM (top of the series) unless noted
# Procedure, shortened: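 Parasite DNA was quantified by SYBR Green I fluorescence (ex 485, em 535 nm) after overnight lysis in saponin/Triton buffer at room temperature. Cultures at 0.3% parasitemia and 2.5% hematocrit were first exposed to compound for 72 h at 37 C; signals were normalised to artemisinin (0.29 uM) and vehicle wells.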
# [12] = qHTS profiling for inhibitors of Plasmodium falciparum (DD2) proliferation (AID 743323; call rule not given here); conditions: lower = more inhibition; at 28.7 µM (top of the series) unless noted
# Procedure, shortened: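 Parasite DNA quantified by SYBR Green fluorescence (ex 485, em 535 nm) after saponin/Triton lysis and overnight dark incubation. Cultures: 0.3% parasitemia, 2.5% hematocrit, 72 h, 37 C; data scaled between DMSO and 0.29 uM artemisinin.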
# [13] = qHTS profiling for inhibitors of Plasmodium falciparum (HB3) proliferation (AID 743324); conditions: Plasmodium falciparum HB3 blood-stage proliferation; at 28.7 µM (top of the series)
# Procedure, shortened: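 SYBR Green fluorescence (485 ex/535 em) of lysed cultures, incubated overnight at room temperature in the dark, quantifies parasite DNA. Infected erythrocytes at 0.3% parasitemia and 2.5% hematocrit were exposed 72 h; values normalized to DMSO and 0.29 uM artemisinin controls.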
SMILES,max response [1],outcome [2],outcome [3],Potency [4],Potency [5],Potency [6],Potency [7],Potency [8],outcome [9],max response [10],Potency [1],remaining parasite growth % (stronger effect = lower value) [11] [%],"activity, percent of control [12] [%]","remaining proliferation (% of control), lower = more inhibition [13] [%]"
CN(C)CCOC(=O)COc1ccc(Cl)cc1,11% (inactive) and 8.28% (inactive),inactive,inactive,inactive,inactive,inactive,inactive,inactive,,,,,,
NC(=O)c1ncn([C@@H]2O[C@H](CO)[C@@H](O)[C@H]2O)c1O,13.6% (inactive),inactive,inactive,inactive,inactive,inactive,inactive,inactive,,,,,,
CCO/C([O-])=N/c1c[n+](N2CCOCC2)no1,-5.19% (inactive),inactive,inactive,inactive,inactive,inactive,inactive,inactive,,,,,,
O=C(O)CP(=O)(O)O,-7.11% (inactive) and 18.5% (inactive),inactive,inactive,inactive,inactive,inactive,inactive,inactive,,,,,,
O=C(O)CN(CCN(CC(=O)O)CC(=O)O)CCN(CC(=O)O)CC(=O)O,13% (inactive) and 27.1% (inactive),inactive,inactive,inactive,inactive,inactive,inactive,inactive,,,,,,
NCCCNCCSP(=O)(O)O,4.77% (inactive) and 12.2% (inactive),inactive,inactive,inactive,inactive,inactive,inactive,inactive,,,,,,
Cc1ccc(Cl)c(Nc2ccccc2C(=O)O)c1Cl,-8.31% (inactive) and 12.8% (inactive),inactive,inactive,inactive,inactive,inactive,inactive,inactive,,,,,,
CCCCNc1ccc(C(=O)OCCN(C)C)cc1,-1.47% (inactive) and 12.4% (inactive),inactive,inactive,inactive,inactive,inactive,inactive,,,,,,,
CCCNC(C)C(=O)Nc1ccccc1C (configuration not stated),7.26% (inactive) and 27.6% (inactive),inactive,inactive,inactive,inactive,inactive,inactive,inactive,,,,,,
CCN1CCc2nc(N)oc2CC1,11% (inactive) and 14% (inactive),inactive,inactive,inactive,inactive,inactive,inactive,inactive,,,,,,
CCCCCN(CCCCC)C(=O)C(CCC(=O)O)NC(=O)c1ccc(Cl)c(Cl)c1 (configuration not stated),10.8% (inactive) and 16.9% (inactive),inactive,inactive,inactive,inactive,inactive,inactive,inactive,,,,,,
CCCN1C[C@H](CSC)C[C@@H]2c3cccc4[nH]cc(c34)C[C@H]21,27.1% (inactive),inactive,inactive,inactive,inactive,inactive,inactive,inactive,inactive,,,,,
C[N+](C)(C)CCOC(=O)CCC(=O)OCC[N+](C)(C)C,0.123% (inactive) and 29.2% (inactive),inactive,inactive,inactive,inactive,inactive,inactive,inactive,,,,,,
CC(C)NNC(=O)c1ccncc1,-4.04% (inactive) and 10% (inactive),inactive,inactive,inactive,inactive,inactive,inactive,,,,,,,
Cc1ccc(=O)n(-c2ccccc2)c1,6.86% (inactive) and 22.4% (inactive),inactive,inactive,inactive,inactive,inactive,inactive,inactive,,,,,,
Cc1ccc(S(=O)(=O)NC(=O)NN2CCCCCC2)cc1,-5.27% (inactive) and 9.03% (inactive),inactive,inactive,inactive,inactive,inactive,inactive,inactive,,-0.908% (inactive),,,,
NC1=NCC2c3ccccc3Cc3ccccc3N12 (configuration not stated),-4.93% (inactive) and 13.9% (inactive),inactive,inactive,inactive,inactive,inactive,inactive,,,,,,,
CCOC(=O)C1=C(C)NC(C)=C(C(=O)OC)C1c1cccc(Cl)c1Cl (configuration not stated),21.2% (inactive) and 4.35% (inactive),inactive,inactive,inactive,inactive,inactive,inactive,inactive,,,,,,
CC(C(=O)O)c1ccc(CC2CCCC2=O)cc1 (configuration not stated),-0.912% (inactive) and 17.1% (inactive),inactive,inactive,inactive,inactive,inactive,inactive,inactive,,,,,,
CC(=O)OC(C)C[N+](C)(C)C (configuration not stated),-4.19% (inactive) and 23.1% (inactive),inactive,inactive,inactive,inactive,inactive,inactive,inactive,,,,,,
CCN(CC)CCNC(=O)c1cc(S(C)(=O)=O)ccc1OC,-4.07% (inactive),inactive,inactive,inactive,inactive,inactive,inactive,inactive,,,,,,

SMILES,max response [1],outcome [2],outcome [3],Potency [4],Potency [5],Potency [6],Potency [7],Potency [8],outcome [9],max response [10],Potency [1],remaining parasite growth % (stronger effect = lower value) [11] [%],"activity, percent of control [12] [%]","remaining proliferation (% of control), lower = more inhibition [13] [%]"
NC(Cc1ccc(Cl)cc1)C(=O)O (configuration not stated),3.16% (inactive),inactive,inactive,inactive,inactive,inactive,inactive,inactive,,,,,,
CCN(CC)CCCN(c1ccccc1)C1Cc2ccccc2C1,,inactive,inactive,31.6 µM (active),23.1 µM (active),10.3 µM (active),inactive,inactive,,,,,,
c1ccc2c(c1)CCCC2C1=NCCN1 (configuration not stated),-2.52% (inactive) and 13.8% (inactive),inactive,inactive,inactive,inactive,inactive,inactive,inactive,,,,,,
CNC1(C)C2CCC(C2)C1(C)C (configuration not stated),12.1% (inactive) and 8.7% (inactive),inactive,inactive,inactive,inactive,inactive,inactive,inactive,,,,,,
COC(=O)[C@@H](N)Cc1ccc(O)c(O)c1,43.3% (inactive),inactive,inactive,inactive,inactive,inactive,inactive,inactive,,,,,,
C[N+](C)(C)CCOC(N)=O,20.5% (inactive) and 14.2% (inactive),inactive,inactive,inactive,inactive,inactive,inactive,inactive,,,,,,
CN/C(=C\[N+](=O)[O-])NCCSCc1ccc(CN(C)C)o1,33.4% (inactive),inactive,inactive,inactive,inactive,inactive,inactive,inactive,,,,,,
Cc1nnc(SCC2=C(C(=O)O)N3C(=O)[C@@H](NC(=O)Cn4cnnn4)[C@H]3SC2)s1,5.06% (inactive) and 32.1% (inactive),inactive,inactive,inactive,inactive,inactive,inactive,inactive,,,,,,
CNCCCN1c2ccccc2CCc2ccccc21,,inactive,inactive,inactive,inactive,inactive,inactive,inactive,,,,,,
O=C(O)CCCCCCCC(=O)O,9% (inactive) and 10.5% (inactive),inactive,inactive,inactive,inactive,inactive,inactive,inactive,,-0.211% (inactive),,,,
CCCOc1ccccc1-c1nc2n[nH]nc2c(=O)[nH]1,-5.53% (inactive) and 14.3% (inactive),inactive,inactive,inactive,inactive,inactive,inactive,inactive,,,,,,
O=C(CCNNC(=O)c1ccncc1)NCc1ccccc1,-0.149% (inactive) and 4.87% (inactive),inactive,inactive,inactive,inactive,inactive,inactive,inactive,,,,,,
Cc1cc(C)c(/C=C2\C(=O)Nc3ccccc32)[nH]1,-7.62% (inactive) and 20.5% (inactive),inactive,inactive,inactive,inactive,,inactive,inactive,inactive,,,,,
CC(N=C(NC#N)Nc1ccncc1)C(C)(C)C (configuration not stated),14.1% (inactive) and -10.9% (inactive),inactive,inactive,inactive,inactive,inactive,inactive,inactive,,,,,,
CC(=O)[C@]1(O)Cc2c(O)c3c(c(O)c2[C@@H](O[C@H]2C[C@H](N)[C@H](O)[C@H](C)O2)C1)C(=O)c1ccccc1C3=O,,inactive,inactive,0.794 µM (active),1.16 µM (active),4.11 µM (active),,,,,6.31 µM (active) and 1.12 µM (active),,,
CC1=NS(=O)(=O)c2cc(Cl)ccc2N1,4.85% (inactive),inactive,inactive,inactive,inactive,,inactive,inactive,,,,,,
CNCCC(Oc1ccccc1OC)c1ccccc1 (configuration not stated),19.3% (inactive),inactive,inactive,inactive,inactive,inactive,inactive,,,,,104,48,91.8
Cc1nc2ccccn2c(=O)c1CCN1CCC(C(=O)c2ccc(F)cc2)CC1,14.2% (inactive),inactive,inactive,inactive,inactive,,inactive,inactive,,,,,,
CN(C)C/C=C(/c1ccc(Br)cc1)c1cccnc1,-5.39% (inactive) and -10% (inactive),inactive,inactive,inactive,inactive,,inactive,inactive,,,,,,
CC(=O)OCC1=C(C(=O)O)N2C(=O)[C@@H](NC(=O)Cc3cccs3)[C@H]2SC1,2.41% (inactive) and 26.5% (inactive),inactive,inactive,inactive,inactive,inactive,inactive,,,,,,,
